From the supplement of paper PMC12494721 come the findings set out here.

Structures can show the parent of a compound that is named as a salt.

For one test, the system named is Clostridium sporogenes DSM 1664. Nature of the test: growth (OD595) fold change vs plate DMSO controls (fold change (ratio)); higher = more growth. The settings on record: incubation time: 27 h, anaerobic, 37 °C. The procedure, abridged:
(§1)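 Anaerobic 27 h, 37 °C mGAM 96-well cultures were shaken, then read for absorbance at 595 nm. Values were blank-subtracted and corrected for compound background using 20 µM compound solutions in water. A calibration factor of 5 converted them to OD. Growth is the fold change versus the median of plate DMSO controls. Fold changes above 1.5 were set to NA, and values are the mean of 2 biological replicates.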
Turning to `CCOC(=O)C1=C[C@]2(CC)CCCN3CCc4c(n1c1ccccc41)[C@@H]32` [Vinpocetine] (20 µM), the growth amounted to 0.883.

With `Clc1ccccc1C(c1ccccc1)(c1ccccc1)n1ccnc1` [Clotrimazole] (20 µM), the growth worked out at 0.97.

As for `CC(C[N+](C)(C)C)OC(N)=O` (stereo not drawn) [Bethanechol chloride] (20 µM), the growth is 0.85.

Turning to `C=CC(N)CCC(=O)O` (stereo not drawn) [Vigabatrin hydrochloride] (20 µM), the growth was 1.11.

With `C=C1C[C@@]23CC[C@H]4[C@@](C)(CCC[C@@]4(C)C(=O)O[C@@H]4O[C@H](CO)[C@@H](O)[C@H](O)[C@H]4O)[C@@H]2CC[C@]1(O[C@@H]1O[C@H](CO)[C@@H](O)[C@H](O)[C@H]1O[C@@H]1O[C@H](CO)[C@@H](O)[C@H](O)[C@H]1O)C3` [Stevioside] (50 µM), the growth stood at 0.957.

Regarding `CCCN(CCC)C(=O)C(CCC(=O)O)NC(=O)c1ccccc1` (stereo not drawn) [Proglumide] (20 µM), the growth worked out at 0.898.

On to `CN1CCC(=C2c3ccccc3CC(=O)c3sccc32)CC1` [Ketotifen fumarate] (20 µM), for which the growth came out at 1.

As to `Cc1ccc(-c2ncc(Cl)cc2-c2ccc(S(C)(=O)=O)cc2)cn1` [Etoricoxib] (20 µM), the growth stood at 1.04.

In the case of `C[C@@H](O)[C@H]1C(=O)N2C(C(=O)O)=C(S[C@@H]3CN[C@H](C(=O)N(C)C)C3)[C@H](C)[C@H]12` [Meropenem] (20 µM), the growth stood at 0.

For the compound `CC(C)(C)c1ccc(C(O)CCCN2CCC(C(O)(c3ccccc3)c3ccccc3)CC2)cc1` (stereo not drawn) [Terfenadine] (20 µM), the growth came to 1.21.

Regarding `CC(NN)c1ccccc1` (stereo not drawn) [Mebanazine] (20 µM), the growth worked out at 1.11.

Regarding `OCCN1CCN(CC/C=C2/c3ccccc3Sc3ccc(C(F)(F)F)cc32)CC1` [Flupentixol dihydrochloride cis-(Z)] (20 µM), the growth worked out at 1.03.

Consider `C#CCN(C)CCCOc1ccc(Cl)cc1Cl` [Clorgyline hydrochloride] (20 µM), for which the growth worked out at 1.02.

In the case of `CN(C)C(=O)C(CCN1CCC(O)(c2ccc(Cl)cc2)CC1)(c1ccccc1)c1ccccc1` [Loperamide hydrochloride] (20 µM), the growth came to 1.1.

For `CC[N+](CC)(CC(=O)Nc1c(C)cccc1C)Cc1ccccc1` [Denatonium benzoate] (20 µM), the growth stood at 0.911.

As for `COc1cc(C)c(/C=C/C(C)=C/C=C/C(C)=C/C(=O)O)c(C)c1C` [Acitretin] (20 µM), the growth came out at 0.986.

As to `Nc1ccn([C@@H]2O[C@H](CO)[C@@H](O)[C@@H]2O)c(=O)n1` [Cytarabine] (20 µM), the growth is 0.956.

As for `COc1ccc2cc([C@H](C)C(=O)O)ccc2c1` [(S)-Naproxen] (20 µM), the growth turned out to be 1.04.

Turning to `COC(=O)Nc1nc2cc(C(=O)c3ccc(F)cc3)ccc2[nH]1` [Flubendazol] (20 µM), the growth amounted to 0.949.

Take `O=C(O)COc1nn(Cc2ccccc2)c2ccccc12` [Bendazac] (20 µM): the growth came to 1.19.

Turning to `O=C(O)Cc1ccc(-c2ccccc2)cc1` [Felbinac] (20 µM), the growth came to 1.

Take `CCOc1ccc2c(c1)C(C)=CC(C)(C)N2` [Ethoxyquin] (20 µM): the growth is 0.801.

As for `CN1CC2c3ccccc3Oc3ccc(Cl)cc3C2C1` (stereo not drawn) [Asenapine maleate] (20 µM), the growth was 1.1.

Take `CCOC(=O)OC(C)OC(=O)[C@@H]1N2C(=O)[C@@H](NC(=O)[C@H](N)c3ccccc3)[C@H]2SC1(C)C` (stereo partly drawn) [Bacampicillin hydrochloride] (20 µM): the growth turned out to be 0.

On to `CCCOc1ccccc1-c1nc2[nH]nnc2c(=O)[nH]1` [Zaprinast] (20 µM), for which the growth was 1.03.

For `CCCCC(O)c1ccccc1` (stereo not drawn) [Fenipentol] (20 µM), the growth was determined as 0.995.

Consider `CN[C@H](CC(C)C)C(=O)N[C@H]1C(=O)N[C@@H](CC(N)=O)C(=O)N[C@H]2C(=O)N[C@H]3C(=O)N[C@H](C(=O)N[C@H](C(=O)O)c4cc(O)cc(O)c4-c4cc3ccc4O)[C@H](O)c3ccc(c(Cl)c3)Oc3cc2cc(c3O[C@@H]2O[C@H](CO)[C@@H](O)[C@H](O)[C@H]2O[C@H]2C[C@](C)(N)[C@H](O)[C@H](C)O2)Oc2ccc(cc2Cl)[C@H]1O` [Vancomycin hydrochloride] (20 µM), for which the growth is 0.

With `N#Cc1ccc(Oc2ccc3c(c2)COB3O)cc1` [Crisaborole] (20 µM), the growth turned out to be 1.06.

On to `COc1ccc([C@@H]2Sc3ccccc3N(CCN(C)C)C(=O)[C@@H]2OC(C)=O)cc1` [Diltiazem hydrochloride] (20 µM), for which the growth is 1.13.

The subject of the next test is Escherichia coli IAI1. The description is as above. The conditions noted are these: incubation time: 27 h, anaerobic, 37 °C. The procedure, abridged: as §1
`CC(=O)OCC(CCn1cnc2cnc(N)nc21)COC(C)=O` [Famciclovir] (20 µM): the growth was determined as 1.06.

Turning to `COC(c1ccccc1)(c1ccccc1)[C@H](Oc1nc(C)cc(C)n1)C(=O)O` [Ambrisentan] (20 µM), the growth was 1.2.

For the compound `C[C@H](CCC(=O)O)[C@H]1CC[C@H]2[C@@H]3[C@@H](O)C[C@@H]4C[C@H](O)CC[C@]4(C)[C@H]3CC[C@]12C` [Urosiol] (20 µM), the growth was 1.05.

Consider `C=C(CC)C(=O)c1ccc(OCC(=O)O)c(Cl)c1Cl` [Ethacrynic acid] (20 µM), for which the growth is 0.984.

For the compound `C[C@]12CC[C@@H]3c4ccc(O)cc4CC[C@H]3[C@@H]1C[C@@H](O)[C@@H]2O` [Estriol] (20 µM), the growth stood at 0.963.

For the compound `Cc1cc2cc3c(C)cc(=O)oc3c(C)c2o1` [Trioxsalen] (20 µM), the growth came out at 1.14.

Consider `O=C(Nc1cccc2c(=O)cc(-c3nnn[nH]3)oc12)c1ccc(OCCCCc2ccccc2)cc1` [Pranlukast] (20 µM), for which the growth is 1.07.

As for `C[N+]1(C)CCC(OC(=O)C(O)(c2ccccc2)C2CCCC2)C1` (stereo not drawn) [Glycopyrrolate bromide] (20 µM), the growth was 1.03.

As for `CC(C)(O)c1ccccc1CC[C@@H](SCC1(CC(=O)O)CC1)c1cccc(/C=C/c2ccc3ccc(Cl)cc3n2)c1` [Montelukast] (20 µM), the growth came to 1.

Take `C[C@@H]1C[C@H]2[C@@H]3C[C@H](F)C4=CC(=O)C=C[C@]4(C)[C@@]3(Cl)[C@@H](O)C[C@]2(C)[C@H]1C(=O)COC(=O)C(C)(C)C` [Clocortolone pivalate] (20 µM): the growth amounted to 1.03.

On to `CCOC(=O)C1=C[C@]2(CC)CCCN3CCc4c(n1c1ccccc41)[C@@H]32` [Vinpocetine] (20 µM), for which the growth turned out to be 0.979.

As to `Clc1ccccc1C(c1ccccc1)(c1ccccc1)n1ccnc1` [Clotrimazole] (20 µM), the growth is 0.974.

For `CC(C[N+](C)(C)C)OC(N)=O` (stereo not drawn) [Bethanechol chloride] (20 µM), the growth turned out to be 0.962.

With `C=CC(N)CCC(=O)O` (stereo not drawn) [Vigabatrin hydrochloride] (20 µM), the growth amounted to 1.06.

As to `C=C1C[C@@]23CC[C@H]4[C@@](C)(CCC[C@@]4(C)C(=O)O[C@@H]4O[C@H](CO)[C@@H](O)[C@H](O)[C@H]4O)[C@@H]2CC[C@]1(O[C@@H]1O[C@H](CO)[C@@H](O)[C@H](O)[C@H]1O[C@@H]1O[C@H](CO)[C@@H](O)[C@H](O)[C@H]1O)C3` [Stevioside] (50 µM), the growth worked out at 1.

For `CCCN(CCC)C(=O)C(CCC(=O)O)NC(=O)c1ccccc1` (stereo not drawn) [Proglumide] (20 µM), the growth amounted to 1.36.

As for `CN1CCC(=C2c3ccccc3CC(=O)c3sccc32)CC1` [Ketotifen fumarate] (20 µM), the growth came to 0.988.

With `Cc1ccc(-c2ncc(Cl)cc2-c2ccc(S(C)(=O)=O)cc2)cn1` [Etoricoxib] (20 µM), the growth was 1.02.

Consider `C[C@@H](O)[C@H]1C(=O)N2C(C(=O)O)=C(S[C@@H]3CN[C@H](C(=O)N(C)C)C3)[C@H](C)[C@H]12` [Meropenem] (20 µM), for which the growth turned out to be 0.0127.

Consider `CC(C)(C)c1ccc(C(O)CCCN2CCC(C(O)(c3ccccc3)c3ccccc3)CC2)cc1` (stereo not drawn) [Terfenadine] (20 µM), for which the growth worked out at 1.

As for `CC(NN)c1ccccc1` (stereo not drawn) [Mebanazine] (20 µM), the growth is 1.

`OCCN1CCN(CC/C=C2/c3ccccc3Sc3ccc(C(F)(F)F)cc32)CC1` [Flupentixol dihydrochloride cis-(Z)] (20 µM): the growth came to 0.959.

In the case of `C#CCN(C)CCCOc1ccc(Cl)cc1Cl` [Clorgyline hydrochloride] (20 µM), the growth came out at 0.993.

On to `CN(C)C(=O)C(CCN1CCC(O)(c2ccc(Cl)cc2)CC1)(c1ccccc1)c1ccccc1` [Loperamide hydrochloride] (20 µM), for which the growth is 1.04.

As to `CC[N+](CC)(CC(=O)Nc1c(C)cccc1C)Cc1ccccc1` [Denatonium benzoate] (20 µM), the growth amounted to 1.2.

Turning to `COc1cc(C)c(/C=C/C(C)=C/C=C/C(C)=C/C(=O)O)c(C)c1C` [Acitretin] (20 µM), the growth came to 1.1.

For `Nc1ccn([C@@H]2O[C@H](CO)[C@@H](O)[C@@H]2O)c(=O)n1` [Cytarabine] (20 µM), the growth worked out at 1.03.

On to `COc1ccc2cc([C@H](C)C(=O)O)ccc2c1` [(S)-Naproxen] (20 µM), for which the growth was 1.1.

Turning to `COC(=O)Nc1nc2cc(C(=O)c3ccc(F)cc3)ccc2[nH]1` [Flubendazol] (20 µM), the growth amounted to 1.04.

`O=C(O)COc1nn(Cc2ccccc2)c2ccccc12` [Bendazac] (20 µM): the growth amounted to 1.05.

Turning to `O=C(O)Cc1ccc(-c2ccccc2)cc1` [Felbinac] (20 µM), the growth worked out at 1.01.

Take `CCOc1ccc2c(c1)C(C)=CC(C)(C)N2` [Ethoxyquin] (20 µM): the growth came out at 1.

Consider `CN1CC2c3ccccc3Oc3ccc(Cl)cc3C2C1` (stereo not drawn) [Asenapine maleate] (20 µM), for which the growth is 0.969.

As for `CCOC(=O)OC(C)OC(=O)[C@@H]1N2C(=O)[C@@H](NC(=O)[C@H](N)c3ccccc3)[C@H]2SC1(C)C` (stereo partly drawn) [Bacampicillin hydrochloride] (20 µM), the growth was determined as 1.16.

Turning to `CCCOc1ccccc1-c1nc2[nH]nnc2c(=O)[nH]1` [Zaprinast] (20 µM), the growth came out at 0.972.

For `CCCCC(O)c1ccccc1` (stereo not drawn) [Fenipentol] (20 µM), the growth is 1.05.

On to `CN[C@H](CC(C)C)C(=O)N[C@H]1C(=O)N[C@@H](CC(N)=O)C(=O)N[C@H]2C(=O)N[C@H]3C(=O)N[C@H](C(=O)N[C@H](C(=O)O)c4cc(O)cc(O)c4-c4cc3ccc4O)[C@H](O)c3ccc(c(Cl)c3)Oc3cc2cc(c3O[C@@H]2O[C@H](CO)[C@@H](O)[C@H](O)[C@H]2O[C@H]2C[C@](C)(N)[C@H](O)[C@H](C)O2)Oc2ccc(cc2Cl)[C@H]1O` [Vancomycin hydrochloride] (20 µM), for which the growth came to 1.06.

Consider `N#Cc1ccc(Oc2ccc3c(c2)COB3O)cc1` [Crisaborole] (20 µM), for which the growth is 0.983.

On to `COc1ccc([C@@H]2Sc3ccccc3N(CCN(C)C)C(=O)[C@@H]2OC(C)=O)cc1` [Diltiazem hydrochloride] (20 µM), for which the growth came out at 1.02.
